Reference: the supplement of paper PMC10338343
± gives the standard deviation.

Columns and labels:
[1] = test system: MILI (PIWIL2) piRISC loaded with piRNA #1 (26 nt); experiment: pre-steady-state target cleavage rate (min^-1); guide: piRNA #1 5'p-UGAGGUAGUAGGUUGUAUAGUAUCCA; higher = faster piRNA-guided slicing of the target; settings: auxiliary factor: 500 nM mouse GTSF1
In short: (§1)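 Sequencing of uncleaved targets, normalised to depth and to weakly complementary targets, was the readout of this Cleave-'n-Seq assay. A transcribed, DNA-blocked target RNA library (0.1 nM) was mixed with 1 nM active affinity-purified piRISC carrying one synthetic guide, with or without 500 nM GTSF1 partner protein, in HEPES–potassium acetate buffer at 33 °C for 0–8 or 0–960 min. Three trials were pooled, k3 was capped at 0.0001 min^-1, and a burst-and-steady-state fit gave the pre-steady-state cleavage rate.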

[2] = test system: EfPiwi piRISC loaded with piRNA #1 (26 nt); experiment: pre-steady-state target cleavage rate (min^-1); auxiliary factor: 500 nM Ephydatia muelleri Gtsf1; guide: piRNA #1 5'p-UGAGGUAGUAGGUUGUAUAGUAUCCA; MIWI and MILI are mouse PIWI proteins and EfPiwi is from a freshwater sponge; tags in brackets are library labels; higher = faster piRNA-guided slicing of the target
In short: as §1

Sequence | pre-steady-state target cleavage rate [1] | pre-steady-state target cleavage rate [2]
GGAGACCUAUGAAAUACAACCUACUACCUCA | 0.0221 ± 0.0062 | 0.00445 ± 0.0038
GGAGACCAUACUAUACAACCUACUUCCACA | 0.0785 ± 0.018 | 0.0032 ± 0.0032
GGAGACCACUACUAUACAACCUACUACCUCA | 0.149 ± 0.016 | 0.0313 ± 0.014
GGAGUGGAAUCUAUACAACCUACUACCUCA | 0.152 ± 0.0088 | 0.00913 ± 0.0055
GGAGACGUUAGUAUACAACCUACUACCUCA | 0.119 ± 0.013 | 0.00686 ± 0.0036
GGAGUGGUUACUAAACAACCUACUACCUCA | 0.161 ± 0.0092 | 0.00439 ± 0.0033
GGAGACCUAUCUAUACACCCUACUACCUCA | 0.0257 ± 0.006 | 0.00728 ± 0.0037
GGAGAGGAUACUAUACAACCAACUACCACA | 0.0058 ± 0.0018 | 0.00388 ± 0.0019
GGAGAGGAUAUAUACAACCUACUACCUCA | 0.165 ± 0.014 | 0.00764 ± 0.0042
GGAGAGGAUACUAAACAACCUAGUACCUCA | 0.00823 ± 0.004 | 0.00257 ± 0.002
GGAGAGGAUACUAAUCAACCUACUACCUCA | 0.148 ± 0.011 | 0.00473 ± 0.0039
GGAGAGGUUACUAUACAACGUACUACCUCA | 0.00751 ± 0.0028 | 0.00457 ± 0.0015
GGAGAGGAUACUUUACAACCUACUAGCUCA | 0.0731 ± 0.013 | 0.00183 ± 0.0016
GGAGAGGAUACUAUACAACCCACUACCUCA | 0.0214 ± 0.0051 | 0.00601 ± 0.0024
GGAGAGGAUACUAUACAACCUACGACCUCA | 0.1 ± 0.013 | 0.00309 ± 0.0016
GGAGUGGAUACUAUACUACCUUCUACCUCA | 0.0207 ± 0.0034 | 0.00331 ± 0.0022
GGAGACCUAAUCUAUACAACCUACUACCUCA | 0.11 ± 0.024 | 0.297 ± 0.099
GGAGACCAUACUAUACAUCCAACUACCUCA | 0.00924 ± 0.0032 | 0.00245 ± 0.0022
GGAGACCUAUCAUAUACAACCUACUACCUCA | 0.0423 ± 0.0085 | 0.0103 ± 0.0048
GGAGACGAAACUAUACAACCUUCUACCUCA | 0.00739 ± 0.0047 | 0.00751 ± 0.0034

Sequence | pre-steady-state target cleavage rate [1] | pre-steady-state target cleavage rate [2]
GGAGACGAUACUAUACAACCUACUUCGUCA | 0.0101 ± 0.0048 | 0.00672 ± 0.0024
GGAGAGGAUACUAUACAAUCUACUACCUCA | 0.129 ± 0.0097 | 0.0116 ± 0.0062
GGAGUGCUAACUAUACAACCUACUACCUCA | 0.128 ± 0.015 | 0.0117 ± 0.0053
GGAGACGAAACUAUACAACGUACUACCUCA | 0.0174 ± 0.0054 | 0.00237 ± 0.0021
GGAGUGGAUACUAUACAACCUACUAUCCUCA | 0.05 ± 0.0077 | 0.00685 ± 0.0028
GGAGUCGAUUCUAUACAACCUACUACCUCA | 0.182 ± 0.01 | 0.00723 ± 0.0043
GGAGAGCAUACUAUACAACCUUCUACCUCA | 0.0105 ± 0.0032 | 0.00445 ± 0.0027
GGAGACCAAACUAUACAUCCUACUACCUCA | 0.168 ± 0.034 | 0.0348 ± 0.013
GGAGACGAUACUAUACAACCAACUACCACA | 0.00835 ± 0.0032 | 0.00406 ± 0.003
GGAGAGGAUACUAUAGAAGCUACUACCUCA | 0.0647 ± 0.0095 | 0.00238 ± 0.0021
GGAGACCAUACUAAUACAACCUACUACCUCA | 0.124 ± 0.014 | 0.0159 ± 0.0066
GGAGACGAUACUAUACAACCUACUACCUACA | 0.178 ± 0.013 | 0.00797 ± 0.0032
GGAGAGGAAACUUUACAACCUACUACCUCA | 0.224 ± 0.031 | 0.0107 ± 0.0049
GGAGUGGAUACUAAACAACCUACUACCUGA | 0.0827 ± 0.012 | 0.00228 ± 0.0017
GGAGACCAAACUAUACAACCUACAACCUCA | 0.12 ± 0.035 | 0.008 ± 0.0041
GGAGACGAUACUAUACAACCUACUACGAGA | 0.11 ± 0.034 | 0.00501 ± 0.0017
GGAGAGGAUACUAUACAACCUCUACCUCA | 0.0184 ± 0.0033 | 0.00619 ± 0.0034
GGAGACCUAUCUAAACAACCUACUACCUCA | 0.0794 ± 0.014 | 0.00381 ± 0.0037
GGAGACCUAACUAUACAACCUACUACGACA | 0.118 ± 0.037 | 0.00325 ± 0.0029
GGAGACGAUACUAUACAACCUUCAACCUCA | 0.00736 ± 0.0019 | 0.00247 ± 0.0013

Sequence | pre-steady-state target cleavage rate [1] | pre-steady-state target cleavage rate [2]
GGAGAGGAUACUAUACAACCUACUCCCUCA | 0.0191 ± 0.006 | 0.00429 ± 0.0017
GGAGUGGAUACUAUACAACCUACGUACCUCA | 0.118 ± 0.014 | 0.00401 ± 0.0015
GGAGUCGAUACUAUACAACCUACUACCUCA | 0.18 ± 0.013 | 0.106 ± 0.034
GGAGUGGUUACUAUACUACCUACUACCUCA | 0.183 ± 0.01 | 0.00596 ± 0.0023
GGAGAGGAUACAAUACAACCUACUACGUCA | 0.0443 ± 0.0068 | 0.00333 ± 0.0019
GGAGUGGAUACUAUACAACCACUACCUCA | 0.00753 ± 0.002 | 0.00771 ± 0.0031
GGAGUGGAUACUAUACAACCUCUACCUCA | 0.0226 ± 0.0033 | 0.0673 ± 0.023
GGAGUGGAUACAAUACAACCUACUACGUCA | 0.0406 ± 0.0063 | 0.0038 ± 0.0016
GGAGAGGAUACUAUACAACAUACUACCUCA | 0.0488 ± 0.0058 | 0.0063 ± 0.0023
GGAGAGCAUACUAUACAACCUACUACGUCA | 0.112 ± 0.017 | 0.00351 ± 0.0025
GGAGAGGAUACUAUAACAACCUACUACCUCA | 0.161 ± 0.012 | 0.0661 ± 0.025
GGAGUCGAUACUAUACAACCUACUAGCUCA | 0.0244 ± 0.0057 | 0.00304 ± 0.0019
GGAGAGCAUACUAUACAACGUACUACCUCA | 0.0213 ± 0.003 | 0.00394 ± 0.0014
GGAGACCAUACUAUACAUCCUACUACGUCA | 0.158 ± 0.027 | 0.00585 ± 0.0034
GGAGACCUUUCAAUACAACCUACUACCUCA | 0.0649 ± 0.017 | 0.00501 ± 0.0042
GGAGUGGAUACAAUACAACCUACUACCACA | 0.111 ± 0.0093 | 0.00323 ± 0.0018
GGAGACCUUCACUAUACAACCUACUACCUCA | 0.107 ± 0.017 | 0.00775 ± 0.0054
GGAGACGAUACUAUACAUCCUACUACCUGA | 0.237 ± 0.031 | 0.00464 ± 0.0014
GGAGACCAAACUAUACUACCUACUACCUCA | 0.119 ± 0.022 | 0.00362 ± 0.0032
GGAGACGAUACUCAUACAACCUACUACCUCA | 0.198 ± 0.02 | 0.0151 ± 0.0063
